The values below come from PubChem BioAssay.

SMILES strings stand for the structures. Calls of active or inactive are those of the source.

Experiment [1] is described as follows: A549 cell viability effects, profiling panel, calcein-AM fluorescence, 48 h, basal (AID 1162). The note with it: higher = more signal.
Experiment [2] is described as follows: adipocyte viability effects, profiling panel, cell-based, 3T3-L1 adipocytes, calcein-AM fluorescence, 48 h, basal (AID 1163). The note with it: 3T3-L1 adipocytes viability, higher = more signal.
Experiment [3] is described as follows: HepG2 cell viability effects, profiling panel, calcein-AM fluorescence, 48 h, basal (AID 1164). The note with it: higher = more signal.
Experiment [4] in a line: MM1S cell viability effects, profiling panel, calcein-AM fluorescence, 48 h, basal (AID 1165).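 Also: viability of MM1S multiple myeloma cells under basal unstimulated conditions.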 The note with it: higher = more signal.
A short description of experiment [5]: basal RPMI8226 viability, no added stimulus, profiling panel, cell-based, calcein-AM fluorescence, 48 h, PK04 Diversity Set (AID 1166).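 Also: cells grown under basal conditions without added stimulus.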 The note with it: RPMI8226 myeloma viability, higher = more signal.
Experiment [6] is described as follows: basal HepG2 mitochondrial membrane potential changes, profiling panel, cell-based, JC-1 fluorescence, 24 h, 100 nL compound (AID 1167). The note with it: higher = more signal.
Experiment [7] in a line: basal 3T3-L1 adipocyte mitochondrial potential changes, profiling panel, cell-based, JC-1 fluorescence, 3T3-L1 adipocytes, 24 h, 100 nL compound (AID 1168). The note with it: JC-1 mitochondrial fluorescence, higher = more signal, called active from +8 up or from −8 down.
A short description of experiment [8]: basal RPMI8226 mitochondrial membrane potential changes, profiling panel, cell-based, JC-1 fluorescence, 24 h, 100 nL compound (AID 1169). The note with it: RPMI8226 myeloma, JC-1 mitochondrial potential fluorescence, higher = more signal.
A short description of experiment [9]: basal MM1S mitochondrial membrane potential changes, profiling panel, cell-based, JC-1 fluorescence, 24 h, 100 nL compound (AID 1170). The note with it: higher = more signal.
The nature of experiment [10]: A549 lung cancer cell viability effects, profiling panel, resazurin fluorescence, 24 h, PK04 Diversity Set (AID 1171). The note with it: higher = more signal, called active from +8 up or from −8 down.
Also: test concentration not given here.

For the compound `O=C(C=C(CC(O)c1cccc(Cl)c1)OCCF)OCCF` (stereo not given), the z-score was 0.595 in experiment [1]; 0.642 in experiment [2]; 0.989 in [3]; 0.947 in experiment [4]; -0.667 in experiment [5]; 0.586 in experiment [6]. Also, the z-score in experiment [7] is 0.869 (inactive); in experiment [8], 0.0309; in experiment [9], -0.273; in experiment [10], 0.135 (inactive).

`C=CC[C@@]1(C(=O)NCC(O)CO)N=C(c2ccc(OCCCO)cc2)O[C@@H]1c1ccccc1` (stereo not given in full): the z-score is 0.183 in experiment [1]; 1.07 in experiment [2]; -0.412 in experiment [3]; 0.281 in experiment [4]; -0.561 in experiment [5]; -0.152 in experiment [6]. The z-score in [7] is 0.622 (inactive); in experiment [8], 0.49; in experiment [9], 1.18; in [10], 0.295 (inactive).

As for `CN(C)CCCNC(=O)[C@@]1(Cc2ccccc2I)c2ccccc2C(=O)N(Cc2ccccc2Cl)[C@H]1c1ccc(CO)cc1`, the z-score in experiment [1] is -4.22; in experiment [2], 0.711; in experiment [3] it was -5.11; in experiment [4], -3.8; in experiment [5] it was -4.38; in experiment [6] it was -1.9. In addition, the z-score in [7] was -0.373 (inactive); in experiment [8], -0.935; in [9], -2.3; in experiment [10], -6.99 (inactive).

In the case of `C=CCC(OC(C)=O)[C@@H]1[C@@H](N(Cc2ccc(-c3ccccc3)cc2)C(=O)Cc2ccc(OC)cc2)c2cc(OCCCO)ccc2N1C(=O)c1ccc(-c2ccccc2)cc1` (stereo not given in full), the z-score in [1] is 0.817; in experiment [2], 0.397; in experiment [3], 1.3; in [4] it was 0.366; in experiment [5], 0.368; in [6], 3.34. For the same compound, the z-score is 0.269 (inactive) in experiment [7], 0.298 in [8], 0.494 in experiment [9] and 1.21 (inactive) in [10].

For `COC(=O)[C@@]1(Cc2ccc(OC)cc2)[C@H]2c3cc(C(=O)N4CCCC4)n(CCF)c3C[C@H]2CN1C(=O)c1ccccc1`, the z-score in [1] was -1.41; in [2], 1.71; in [3], -0.336; in [4] it was 0.0026; in [5] it was -1.05; in experiment [6], 3.33. Besides, the z-score in experiment [7] was -1.65 (inactive); in experiment [8], -0.178; in experiment [9], -0.0401; in [10], -1.55 (inactive).

As for `C=CCNC(=O)[C@H]1[C@@H]2C(=O)O[C@@H](c3ccccc3)[C@@H](c3ccccc3)N2[C@@H](c2ccc(OCCO)cc2)[C@]12C(=O)N(C(=O)OCCOC)c1ccc(C#CC3=CCCCC3)cc12`, the z-score is -0.906 in experiment [1]; 0.968 in experiment [2]; -0.546 in experiment [3]; -1.96 in [4]; -2.49 in [5]; -0.609 in [6]. The z-score was 2.06 (inactive) in experiment [7], -0.753 in experiment [8], -1.05 in experiment [9] and 0.248 (inactive) in experiment [10].

`O=C(Nc1cc(Br)ccc1C(=O)NCc1cccc(O)c1)c1ccccc1`: the z-score in experiment [1] was -1.71; in experiment [2] it was -0.318; in [3] it was -2.25; in experiment [4], -3.11; in experiment [5], -2.49; in experiment [6], 0.386. Besides, the z-score is 5.49 (inactive) in experiment [7], -0.226 in [8], -1.12 in experiment [9] and -0.326 (inactive) in experiment [10].

On to `COC(=O)[C@@]1(Cc2ccccc2)[C@H]2c3cc(C(=O)N(C)C)n(Cc4ccc(O)c(OC)c4)c3C[C@H]2CN1C(=O)c1ccccc1`, for which the z-score in experiment [1] was -0.927; in experiment [2] it was 1.68; in [3], 0.0419; in experiment [4], -0.494; in experiment [5] it was -1.26; in experiment [6], 2.19. Also, the z-score in [7] was -0.485 (inactive); in experiment [8], -0.671; in experiment [9], -1.47; in [10], 0.349 (inactive).

Turning to `COc1cc2c(cc1OC)CN(C(=O)[C@@H]1[C@H]3C(=O)O[C@H](c4ccccc4)[C@H](c4ccccc4)N3[C@H](c3ccc(OCCO)cc3)[C@@]13C(=O)Nc1ccc(C#CCCO)cc13)CC2`, the z-score was -0.433 in experiment [1]; 1.06 in experiment [2]; -0.857 in experiment [3]; -0.369 in experiment [4]; -0.987 in [5]; -1.56 in experiment [6]. The z-score in experiment [7] is 1 (inactive); in experiment [8], -0.862; in [9], -1.04; in experiment [10] it was 0.519 (inactive).

Consider `COc1cc(NN2C(C(O)c3ccc(I)cc3)C=CC3C(=O)N(C)C(=O)C32)cc(OC)c1OC` (stereo not given), for which the z-score in [1] was -0.0595; in experiment [2] it was 0.459; in experiment [3], 0.196; in experiment [4], -0.07; in experiment [5] it was 0.24; in [6] it was -0.461. The z-score in experiment [7] was 0.0122 (inactive); in [8] it was -0.335; in experiment [9], -0.311; in [10], -1.42 (inactive).

As to `O=C1NC(=O)C2C1C=CC(C(O)CCc1ccccc1)N2Nc1ccccn1` (stereo not given), the z-score in experiment [1] was -1.58; in experiment [2] it was 0.0058; in experiment [3], 1.23; in experiment [4], 0.87; in experiment [5], 1.02; in [6], -0.149. Moreover, the z-score in experiment [7] was -0.382 (inactive); in experiment [8], 0.282; in [9] it was 0.228; in experiment [10], -1.72 (inactive).

For `COCCOC(=O)N1C(=O)[C@@]2(c3cc(C#CCNC(N)=O)ccc31)[C@H](C(N)=O)[C@H]1C(=O)O[C@H](c3ccccc3)[C@H](c3ccccc3)N1[C@@H]2c1ccc(OCCO)cc1`, the z-score is -0.304 in [1]; -0.867 in [2]; -0.392 in [3]; -0.905 in experiment [4]; 0.66 in experiment [5]; -2.81 in [6]. For the same compound, the z-score was 0.441 (inactive) in experiment [7], -0.634 in experiment [8], -0.602 in [9] and 0.452 (inactive) in experiment [10].

`COCCOC(=O)N1C(=O)[C@@]2(c3cc(C#CC4(O)CCCCCC4)ccc31)[C@H](C(=O)NC[C@H](O)c1ccccc1)[C@H]1C(=O)O[C@H](c3ccccc3)[C@H](c3ccccc3)N1[C@@H]2c1ccc(OCCO)cc1`: the z-score was -0.248 in experiment [1]; 0.504 in [2]; -0.466 in experiment [3]; -1.16 in experiment [4]; -1.91 in [5]; -1.64 in experiment [6]. Besides, the z-score in experiment [7] is 1 (inactive); in [8] it was -1.01; in experiment [9], -1.19; in experiment [10] it was 0.365 (inactive).

As to `C=C[C@@H](O)[C@H]1CC(c2ccccc2)=NO1`, the z-score in experiment [1] is 0.721; in [2], -3.92; in experiment [3] it was -0.34; in [4], 0.626; in [5], 0.353; in experiment [6], 0.0313. For the same compound, the z-score in experiment [7] is -0.809 (inactive); in experiment [8], 0.434; in experiment [9] it was -0.819; in [10], 0.558 (inactive).
